Bioassay records deposited in PubChem by Broad Institute.
Many of the other results were omitted from the sample, so hits are more common in it than they were.
C diff growth: C. difficile growth inhibitors, primary screen, HTS; growth activity, negative = inhibition, % at 16 µg/mL (by protocol); Clostridium difficile clinical isolate growth, OD600, 24 h; stronger effect = lower value; 0.25% of 86,000 active;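 active = mean growth activity at or below -80% and every replicate also at or below -80%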
T cruzi growth-1: T. cruzi intracellular proliferation inhibitors, primary screen, cell-based, beta-gal Tulahuen parasites, NIH3T3 host, luminescence. 5.9% of 77,000 active. inhibition, % at 8.34 µM. T. cruzi beta-gal in NIH3T3, GalScreen luminescence, 90 h. AID 624255, 2012;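 active = mean inhibition above about 93%, with at least 55% of replicates each passing it, limit read from the data, passing the limit was not always enough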
T cruzi growth-2: T. cruzi intracellular proliferation inhibitors, confirmation, cell-based, NIH3T3 host, beta-gal parasite, luminescence, cherry-pick. inhibition, % at 8.35 µM. 72% of 5,600 active. T. cruzi beta-gal in NIH3T3, GalScreen luminescence, 90 h. shares compounds with T cruzi growth-1;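 active = mean replicate inhibition above about 95% and at least 55% of replicates individually reaching it, limit read from the data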
T cruzi growth-3: inhibitors of intracellular T. cruzi replication, confirmation, NIH3T3 host cells, beta-gal parasites, cherry-pick, set 2; 21% of 5,600 active; T. cruzi beta-gal in NIH3T3, GalScreen luminescence, 90 h; shares compounds with T cruzi growth-1; AID 651740, 2012; inhibition, % at 2.09 µM;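 active = mean inhibition above about 95%, with at least 55% of replicates also reaching it, limit read from the data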
NIH3T3 tox: cytotoxicity in mouse NIH/3T3 fibroblasts, confirmation, cytotoxicity control for T. cruzi proliferation inhibitor project, cell-based, cherry-pick, single point | shares compounds with T cruzi growth-1 | NIH/3T3 viability, CellTiter-Glo ATP luminescence, 90 h | cytotoxicity (signal decrease), % at 8.35 µM | 14% of 5,600 active | AID 651742, 2012;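 active = mean signal decrease across replicates above about 35% based on untreated-well scatter, with enough replicates individually passing, limit read from the data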
NIH3T3 tox 2: NIH/3T3 fibroblast cytotoxicity, confirmation, cytotoxicity control, cell-based, cherry-pick, single point, set 2. inhibition, % at 24.9 µM. AID 651744, 2012. shares compounds with T cruzi growth-1. 56% of 5,600 active. NIH/3T3 viability, CellTiter-Glo ATP luminescence, 90 h;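 active = mean loss of cell viability signal at or above a set limit, and enough replicates individually reaching it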
A number is an active result.

Screening C[C@@H]1CN([C@@H](C)CO)C(=O)c2cccc(NC(=O)C3CCOCC3)c2O[C@@H]1CN(C)Cc1ccc(Oc2ccccc2)cc1 returned C diff growth inactive and T cruzi growth-1 inactive.
For C[C@H]1CCCCO[C@H](CN(C)S(=O)(=O)c2ccccc2)[C@@H](C)CN([C@@H](C)CO)C(=O)c2cc(NS(=O)(=O)c3cccs3)ccc2O1 the results were C diff growth inactive and T cruzi growth-1 inactive.
For O=C(CN1CCOCC1)NCC[C@@H]1CC[C@H](NC(=O)Nc2ccccc2)[C@H](CO)O1 the results were C diff growth inactive and T cruzi growth-1 inactive.
C[C@@H]1CN([C@H](C)CO)C(=O)Cc2cc(NC(=O)C3CC3)ccc2O[C@@H]1CN(C)Cc1ccncc1 was read as C diff growth inactive and T cruzi growth-1 inactive.
COc1ccc(S(=O)(=O)N(C)C[C@@H]2OCc3ccccc3-c3c(n(C)c4ccccc34)C(=O)N([C@@H](C)CO)C[C@@H]2C)cc1 was read as T cruzi growth-1 inconclusive, T cruzi growth-2 100.0, T cruzi growth-3 inactive, NIH3T3 tox inactive and NIH3T3 tox 2 24.2.
`O=C(Cc1ccccc1)N1CC[C@@H]2[C@H](CO)Nc3ccc(C#Cc4ccccc4)cc3[C@@H]21` gave C diff growth inactive and T cruzi growth-1 inactive.
Cc1ccc(S(=O)(=O)N2CC[C@@H]3[C@H](CO)N(C)c4ccc(C#Cc5cccnc5)cc4[C@@H]32)cc1 was read as C diff growth inactive and T cruzi growth-1 inactive.
Cc1ccc(S(=O)(=O)N(C)C[C@H]2OCCCC[C@@H](C)Oc3ccc(NS(=O)(=O)c4cccs4)cc3C(=O)N([C@@H](C)CO)C[C@H]2C)cc1 was read as T cruzi growth-1 103, T cruzi growth-2 112, T cruzi growth-3 inactive, NIH3T3 tox inactive and NIH3T3 tox 2 inactive.
For CO[C@@H]1CN(C)C(=O)c2cc(NS(=O)(=O)c3cccc(F)c3)ccc2OC[C@H](C)N(C(=O)Cc2cccnc2)C[C@@H]1C the results were T cruzi growth-1 inactive.
COCC(=O)N1CCCCN2[C@@H](CO)[C@@H](c3ccc(-c4ccc(F)cc4)cc3)[C@@H]2C1 was read as C diff growth inactive and T cruzi growth-1 inactive.
Cc1ccc(S(=O)(=O)N(C)C[C@@H]2Oc3ccc(NC(=O)C4CC4)cc3CC(=O)N([C@@H](C)CO)C[C@@H]2C)cc1 was read as C diff growth inactive and T cruzi growth-1 inactive.
For C[C@@H]1CCCCO[C@H](CN(C)C(=O)Nc2ccccc2)[C@H](C)CN([C@@H](C)CO)C(=O)c2cc(NC(=O)Cc3ccccc3)ccc2O1 the results were T cruzi growth-1 inactive.
CCCN(C)C[C@@H]1OCCCC[C@@H](C)Oc2ccc(NC(=O)Nc3c(C)noc3C)cc2C(=O)N([C@H](C)CO)C[C@@H]1C was read as C diff growth inactive and T cruzi growth-1 inactive.
`COCC#Cc1ccc2c(c1)O[C@@H](CN(C)S(=O)(=O)c1ccc(F)cc1)[C@@H](C)CN([C@@H](C)CO)S2(=O)=O` gave C diff growth inactive and T cruzi growth-1 inactive.
Screening C[C@@H]1CN([C@H](C)CO)C(=O)Cc2cc(NC(=O)Nc3cccc4ccccc34)ccc2O[C@@H]1CN(C)S(=O)(=O)c1ccccc1 returned C diff growth inactive and T cruzi growth-1 inactive.
`C[C@@H]1CN([C@H](C)CO)C(=O)c2cc(NC(=O)C3CCCCC3)ccc2O[C@@H](C)CCCCO[C@H]1CN(C)Cc1ccncc1` gave C diff growth inactive, T cruzi growth-1 103, T cruzi growth-2 inactive, T cruzi growth-3 inactive, NIH3T3 tox inactive and NIH3T3 tox 2 inactive.
C[C@@H]1CN([C@H](C)CO)S(=O)(=O)c2ccc(C3=CCCCC3)cc2O[C@H]1CN(C)C(=O)c1ccc(F)cc1 was read as C diff growth inactive and T cruzi growth-1 inactive.
Screening C[C@@H]1CN([C@H](C)CO)S(=O)(=O)c2ccc(-c3ccccc3)cc2O[C@H]1CN(C)Cc1cccc(F)c1 returned C diff growth inactive, T cruzi growth-1 118.4, T cruzi growth-2 100.9, T cruzi growth-3 104.2, NIH3T3 tox 116.6 and NIH3T3 tox 2 103.4.
